# Pf growth 48h: Primary qHTS for delayed death inhibitors of the malarial parasite plastid, 48 hour incubation | P. falciparum luciferase growth in erythrocytes, 48 h | Potency, µM (highest dose often 28.7 µM), usual class: inhibitors | 310,000 compounds, 5.9% hits | AID 504832, 2011
#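 Luminescence readout; reporter = integrated firefly luciferase in P. falciparum. RBC culture at 2% hematocrit, 0.1% parasitemia final, 37 C/5% CO2; decreased signal taken as growth inhibition.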
# Lassa entry inh: qHTS for Inhibitors of binding or entry into cells for Lassa Virus | Lassa virus pseudotype entry inhibition, cell reporter | Potency, µM (titrated, usually from 37.9 µM), hits mostly inhibitors | 300,000 compounds, 1.2% hits | AID 540256, 2011; calls by dose curve; tested in HEK293 cells; further: nearly all actives have a fitted effect of over 50% in size
# MARV entry inh: qHTS for inhibitors of binding or entry into cells for Marburg Virus; 300,000 compounds, 1.8% hits; Potency, µM (highest dose often 37.8 µM), hits mostly inhibitors; Marburg virus pseudotyped entry inhibition, cell reporter; calls by dose curve; tested in HEK293 cells
# HCV inhibitor: qHTS Assay for Inhibitors of Hepatitis C Virus (HCV) | 340,000 compounds, 3.4% hits | AID 651820, 2012 | Potency, µM (top dose mostly 41.8 µM), hits mostly inhibitors | Huh7.5.1 HCVcc-Cre infection, luciferase reporter, 44 h
#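 Reporter virus HCVcc-Cre (~0.5 moi) infects cells exposed to compound; seeding density 1,000 cells/well with 4 h settling beforehand. Luminescence, 15 sec read, taken 44 h post-infection following a 15 min RT substrate incubation.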
# Pf growth 96h: Primary qHTS for delayed death inhibitors of the malarial parasite plastid, 96 hour incubation; P. falciparum luciferase reporter growth, 96 h; Potency, µM (doses to about 28.7 µM), actives largely listed as inhibitors; 320,000 compounds, 6.9% hits
#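 Cell-based qHTS: luciferase-tagged P. falciparum in erythrocytes (2% hematocrit, 0.05% parasitemia final) incubated with compounds for 96 hours, 37 C, 5% CO2; luciferase detection reagent then added and luminescence measured.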
# HCMV inh: qHTS Assay for inhibitors of the human cytomegalovirus (HCMV); HFF cells, HCMV-luciferase reporter, 72 h; hits give low values; activity change, negative = inhibition, % at 57.5 µM; 410,000 compounds, 4.5% hits; AID 1259415, 2018; in the data active means activity change below about -60%; inconclusive means no clear call, values can overlap the other calls; inactive means above about -39%
#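 After 16 h attachment at 37C, HFF cells received test compound and HCMV-luciferase (1 PFU/cell); reporter luminescence read 72 h later, data normalized against buffer-only and known inhibitor Salinomycin.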
# A number is an active result; . = inactive; ? = inconclusive; / = no result shown; [ ] = another dose, or the depositor's remark. Compounds with a hit are over-represented: about 14% of the library has one in this group of screens. Unless noted, the call rests on the fitted dose curve; in most records, active means well fitted inhibition curve with a large enough effect; inconclusive means small, poorly fitted or top-dose-only effect, or another doubt; inactive means no such curve, though single readings can be large or run the other way.
SMILES,Pf growth 48h,Lassa entry inh,MARV entry inh,HCV inhibitor,Pf growth 96h,HCMV inh
COc1cc(C(=O)Nc2nc3ccc(S(C)(=O)=O)cc3s2)cc(OC)c1C,?,?,.,3.55µM,7.38µM,?
CCCCCCCCN1C(=O)[C@H](CC(=O)NCCCN2CCCC2=O)C[C@@]2(C(=O)OC)CCCCC=C12,/,/,/,/,/,.
Cc1cc(NCCCCO)n2c(nc3ccccc32)c1C#N,10µM,?,.,?,.,.
CCCn1c2c(c(O)c(C(=O)Nc3ccc(OC)cc3)c1=O)CCCC2,?,.,.,11µM,?,.
COc1ccc(-c2nc(Cn3c(SCc4ccc(C)cc4)nc4cccnc43)c(C)o2)cc1OC,/,?,/,/,/,-97.8
CCOc1ccc(S(=O)(=O)NCC(=O)NC2CCCCC2)cc1,.,/,/,.,?,.
COc1cccc(C(=O)c2cn(CC(=O)NCc3ccco3)c3nc(C)ccc3c2=O)c1,.,.,.,.,4.1µM,.
COC1=CC2C(=O)C(C(c3ccccc3)C2C)C1(O)c1cccc(OC)c1 (stereo not drawn),/,/,.,/,/,/
CN(C)c1ccc(-c2noc(-c3ccccc3O)n2)cc1,.,5.8µM,?,.,.,.
Cc1ccccc1CNC(=O)C(=O)NCCC1CCCCN1S(=O)(=O)c1ccccc1 (stereo not drawn),13.1µM,.,?,?,?,.
CCCCCn1cnnc1SCC(=O)c1c(N)n(C2CC2)c(=O)[nH]c1=O,.,?,.,.,.,.
O=C(CN1CCN(CC(=O)Nc2ccccc2Cc2ccccc2)CC1)Nc1ccccc1Cl,?,.,?,?,13.1µM,.
CC(C)(C)OC(=O)N1CCN(C(=O)c2[nH]cnc2C(=O)Nc2cccc(Cl)c2)CC1,4.1µM,/,.,.,?,.
Cc1cccc(NC(=O)c2ccccc2-c2ccccc2)c1,.,.,.,.,.[5.75 µM],-104.4
Cc1[nH]c2ccccc2c1C(=O)CSC(=S)N1CCN(C)CC1,.,/,/,.,?,-62
CN(c1ccccc1C(=O)NCc1ccccn1)S(C)(=O)=O,14.7µM,.,.,.,/,.
O=C(Nc1ccccc1[N+](=O)[O-])C1COc2ccccc2O1 (stereo not drawn),.,.,?,.,12µM,.
CC(C)Oc1ccc(C(=O)NC2CCN(Cc3ccccc3)CC2)cc1,.,.,?,?,.,?
Cc1nc(Cc2nnc(SC(C)C(=O)Nc3ccccc3)o2)cs1 (stereo not drawn),/,/,/,/,/,.
O=S(=O)(c1ccc2c(c1)OCCO2)C1CCC(S(=O)(=O)c2c(F)cccc2F)CC1 (stereo not drawn),.,/,/,/,.,.
COC(=O)CSc1nnc2c3c4c(sc3nc(-n3nc(C)cc3C)n12)COC(C)(C)C4,?,.,.,.,?,.
CCc1cccc(C)c1NC(=O)C1CCCN1S(=O)(=O)c1cccc2nsnc12 (stereo not drawn),/,.,.,/,/,.
CCN(CC)CCCNc1nc2cc(OC)c(OC)cc2c2nc(-c3ccccc3)nn12,2.3µM,?,?,?,.,/
C[C@H]1[C@@H](C(=O)N2CCCC2)CC(=O)C(=NOCc2ccccc2)C[C@H]1c1ccccc1,/,?,.,/,/,/
CCOC(=O)c1c(Nc2ccc(OC)cc2)n[nH]c1C,/,/,/,/,/,.
C[C@@H]1CN([C@@H](C)CO)C(=O)c2cc(Br)cnc2O[C@H]1CN(C)Cc1cccnc1,/,/,/,/,/,.
CCOc1ccc2[nH]c3c(N4CCc5ccccc5C4)ncnc3c2c1,?,?,10µM,.,13µM,.
C=CCN1c2ccccc2[C@]23C[C@@H](C(=O)OC)N(C(=O)Nc4ccccc4F)C2=NC(C(=O)OC)=C(C(=O)OC)[C@H]13,/,/,.,/,/,/
Cc1cc(C)n(-c2ccc(C(=O)Nc3ccc(C)c(S(=O)(=O)N4CCOCC4)c3)cc2)n1,?,?,10µM,?,?,-83
Cc1cccc(OCC(=O)NC2CCCC2)c1,.,?,.,.,?,.
